Values joined by “and” are separate entries in the source; they are usually repeats but may differ in a detail not shown here. Equal entries are not always repeated. Results filed as inconclusive are left out. A call without a number means that no potency is given here. Active and inactive are the calls of the source. Calls come from the whole dose curve; as a rule, active = well fitted curve in the direction sought with a large enough effect; inconclusive = small, poorly fitted or top-dose-only effect, or another doubt; inactive = no such curve, though single readings can be large; an effect the other way counts as inactive or inconclusive.
How the values were obtained:
[1] = qHTS of pediatric cancer cell lines to identify multiple opportunities for drug repurposing: Primary screen for SK-N-SH cells (AID 1347098); note: nearly all actives have a fitted effect of over 65% in size
Summary of the method: (§1)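 Cells (500-1,000/well) rested 5 h, then received compounds for 48 h; metabolically active cells were measured by CellTiter-Glo luminescence. Final concentrations spanned up to 46 µM (MIPE, 11-point) or 0.59 nM-46 µM (NPC, 8-point) in primary screens, 11-point in follow-ups.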

[2] = qHTS of pediatric cancer cell lines to identify multiple opportunities for drug repurposing: Primary screen for NB1643 cells (AID 1347099); note: nearly all actives have a fitted effect of over 50% in size
Summary of the method: (§2)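 ATP-based luminescence (CellTiter-Glo) quantifies viability after a 48-hour exposure. Compounds are dosed across 8 or 11 final concentrations; DMSO and 2.3 µM bortezomib serve as controls.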

[3] = qHTS of pediatric cancer cell lines to identify multiple opportunities for drug repurposing: Primary screen for LAN-5 cells (AID 1347100)
Summary of the method: as §1

[4] = qHTS of pediatric cancer cell lines to identify multiple opportunities for drug repurposing: Primary screen for BT-12 cells (AID 1347101); note: nearly all actives have a fitted effect of over 25% in size
Summary of the method: as §1

[5] = qHTS of pediatric cancer cell lines to identify multiple opportunities for drug repurposing: Primary screen for Rh18 cells (AID 1347102); note: nearly all actives have a fitted effect of over 65% in size
Summary of the method: as §1

[6] = qHTS of pediatric cancer cell lines to identify multiple opportunities for drug repurposing: Primary screen for OHS-50 cells (AID 1347103); note: nearly all actives have a fitted effect of over 40% in size
Summary of the method: as §1

[7] = qHTS of pediatric cancer cell lines to identify multiple opportunities for drug repurposing: Primary screen for RD cells (AID 1347104); note: nearly all actives have a fitted effect of over 55% in size
Summary of the method: as §2

[8] = qHTS of pediatric cancer cell lines to identify multiple opportunities for drug repurposing: Primary screen for MG 63 (6-TG R) cells (AID 1347105); note: nearly all actives have a fitted effect of over 50% in size
Summary of the method: as §2

[9] = qHTS of pediatric cancer cell lines to identify multiple opportunities for drug repurposing: Primary screen for control Hh wild type fibroblast cells (AID 1347106); note: nearly all actives have a fitted effect of over 55% in size
Summary of the method: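 Viability after 48 h compound treatment at 37C, 500-1,000 cells/well, read as ATP luminescence with CellTiter-Glo. Primary screens used 11-point (MIPE, 0.78 nM-46 µM) or 8-point (NPC, 0.59 nM-46 µM) final concentrations; follow-up screens used 11-point dilutions.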

[10] = qHTS of pediatric cancer cell lines to identify multiple opportunities for drug repurposing: Primary screen for Rh30 cells (AID 1347107); note: nearly all actives have a fitted effect of over 75% in size
Summary of the method: as §1
Potency is the fitted concentration of half-maximal effect.

Compound	Potency [1]	Potency [2]	Potency [3]	Potency [4]	Potency [5]	Potency [6]	Potency [7]	Potency [8]	Potency [9]	Potency [10]
Cc1nnc2n1-c1sc(CCC(=O)N3CCOCC3)cc1C(c1ccccc1Cl)=NC2	inactive	inactive	inactive	inactive	inactive	inactive	inactive	inactive	inactive	inactive
CC(C)(O)C(Cl)(Cl)Cl	inactive	inactive	inactive	inactive	inactive	inactive	inactive	inactive	inactive	inactive
CCOC(=O)NC(C)(C)Cc1ccc(Cl)cc1	inactive	inactive	inactive	inactive	inactive	inactive	inactive	inactive	inactive	inactive
Cc1c(Cl)c(=O)oc2cc(OP(=O)(OCCCl)OCCCl)ccc12	inactive	inactive	inactive	inactive	inactive	inactive	inactive	inactive	inactive	inactive
C=CCN1CC[C@]23CCCC[C@H]2[C@H]1Cc1ccc(O)cc13	inactive	inactive	inactive	inactive	inactive	inactive	inactive	inactive	inactive	inactive
CCCC[N+]1(C)[C@@H]2CC(OC(=O)[C@H](CO)c3ccccc3)C[C@H]1[C@@H]1O[C@@H]12 (some centres undefined)	inactive	inactive	inactive	inactive	inactive	inactive	inactive	inactive	inactive	inactive
COc1cc(N)c(Cl)cc1C(=O)NC1CN2CCC1CC2 (centres undefined)	inactive	inactive	inactive	inactive	inactive	inactive	inactive	inactive	inactive	inactive
CC(Cc1ccccc1)NCCCCl (centres undefined)	inactive	inactive	inactive	inactive	inactive	inactive	inactive	inactive	inactive	inactive
CNC(C)Cc1ccccc1OC (centres undefined)	inactive	inactive	inactive	inactive	inactive	inactive	inactive	inactive	inactive	inactive
CCC1(CC)C(=O)NC(=O)NC1=O	inactive	inactive	inactive	inactive	inactive	inactive	inactive	inactive	inactive	inactive
COP(=S)(OC)Oc1ccc(S(N)(=O)=O)cc1	inactive	inactive	inactive	inactive	inactive	inactive	inactive	inactive	inactive	inactive
ClCc1cccc(Cl)c1	inactive	inactive	inactive	inactive	inactive	inactive	inactive	inactive	inactive	inactive
CCN1CCCC1CNC(=O)C(O)(c1ccccc1)c1ccccc1 (centres undefined)	inactive	inactive	inactive	inactive	inactive	inactive	inactive	inactive	inactive	inactive
CN(C)C(=S)SSC(=S)N(C)C	244 nM (active)	531 nM (active)	266 nM (active)	246 nM (active)	150 nM (active)	347 nM (active)	188 nM (active)	335 nM (active)	299 nM (active)	1680 nM (active)
CC(C)C(Br)C(=O)NC(N)=O (centres undefined)	inactive	inactive	inactive	inactive	inactive	inactive	inactive	inactive	inactive	inactive
O=C(CCCCl)c1ccc(F)cc1	inactive	inactive	inactive	inactive	inactive	inactive	inactive	inactive	inactive	inactive
COc1cc(CC#N)cc(OC)c1OC	inactive	inactive	inactive	inactive	inactive	inactive	inactive	inactive	inactive	inactive
C[N+]1(CCC(C(N)=O)(c2ccccc2)c2ccccc2)CCCCC1	inactive	inactive	inactive	inactive	inactive	inactive	inactive	inactive	inactive	inactive
CC(C)NCC(O)c1ccc(N)c(C#N)c1 (centres undefined)	inactive	inactive	inactive	inactive	inactive	inactive	inactive	inactive	inactive	inactive
COc1ccc(C(=O)N2CCCC2=O)cc1	inactive	inactive	inactive	inactive	inactive	inactive	inactive	inactive	inactive	inactive
CCOC(=O)c1cncn1C(C)c1ccccc1 (centres undefined)	inactive	inactive	inactive	inactive	inactive	inactive	inactive	inactive	inactive	inactive
C[C@]12CC[C@H]3[C@@H](CCC4=CC(=O)CC[C@@]43C)[C@@H]1CC[C@@H]2C(=O)O	inactive	inactive	inactive	inactive	inactive	inactive	inactive	inactive	inactive	inactive
O=c1n(Cl)c(=O)n(Cl)c(=O)n1Cl	inactive	inactive	inactive	inactive	inactive	inactive	inactive	inactive	inactive	inactive

Compound	Potency [1]	Potency [2]	Potency [3]	Potency [4]	Potency [5]	Potency [6]	Potency [7]	Potency [8]	Potency [9]	Potency [10]
ClC1=C(Cl)C2(Cl)C(CBr)CC1(Cl)C2(Cl)Cl (centres undefined)	inactive	inactive	inactive	inactive	inactive	inactive	inactive	inactive	inactive	inactive
C1CN2CCC1CC2	inactive	inactive	inactive	inactive	inactive	inactive	inactive	inactive	inactive	inactive
O=C(O)c1nn(Cc2ccc(Cl)cc2Cl)c2ccccc12	inactive	inactive	inactive	inactive	inactive	inactive	inactive	inactive	inactive	inactive
C[C@]12CC[C@H]3[C@@H](CC=C4C[C@@H](O)CC[C@@]43C)[C@@H]1CC[C@@H]2O	inactive	inactive	inactive	inactive	inactive	inactive	inactive	inactive	inactive	inactive
O=C(O)Cc1ccccc1	inactive	inactive	inactive	inactive	inactive	inactive	inactive	inactive	inactive	inactive
CCOC(=O)NC(O)C(Cl)(Cl)Cl (centres undefined)	inactive	inactive	inactive	inactive	inactive	inactive	inactive	inactive	inactive	inactive
CCS(=O)(=O)C(C)(C)S(=O)(=O)CC	inactive	inactive	inactive	inactive	inactive	inactive	inactive	inactive	inactive	inactive
CCCCC1C(=O)NC(=O)N(C2CCCCC2)C1=O (centres undefined)	inactive	inactive	inactive	inactive	inactive	inactive	inactive	inactive	inactive	inactive
CN1C(=O)CN=C(c2ccccc2)c2cc([N+](=O)[O-])ccc21	inactive	inactive	inactive	inactive	inactive	inactive	inactive	inactive	inactive	inactive
CNC(=O)NC(O)C(Cl)(Cl)Cl (centres undefined)	inactive	inactive	inactive	inactive	inactive	inactive	inactive	inactive	inactive	inactive
Cc1ccc(N=CN(C)C=Nc2ccc(C)cc2C)c(C)c1	inactive	inactive	inactive	inactive	inactive	inactive	inactive	inactive	inactive	inactive
O=c1[nH]c2cc(Cl)ccc2n1C1CCNCC1	inactive	inactive	inactive	inactive	inactive	inactive	inactive	inactive	inactive	inactive
CCNc1nc(Cl)nc(NCC)n1	inactive	inactive	inactive	inactive	inactive	inactive	inactive	inactive	inactive	inactive
COP(=O)(OC)OC=C(Cl)Cl	inactive	inactive	inactive	inactive	inactive	inactive	inactive	inactive	inactive	inactive
Nc1ccccc1C(=O)OCC(O)CO (centres undefined)	inactive	inactive	inactive	inactive	inactive	inactive	inactive	inactive	inactive	inactive
CC[n+]1c(-c2ccccc2)c2cc(N)ccc2c2ccc(N)cc21	7700 nM (active)	11900 nM (active)	944 nM (active)	3090 nM (active)	11900 nM (active)	1550 nM (active)	13300 nM (active)			
COc1ccc(OC)c(CC(C)N)c1 (centres undefined)	inactive	inactive	inactive	inactive	inactive	inactive	inactive	inactive	inactive	inactive
CNC(=O)Oc1cccc2ccccc12	inactive	inactive	inactive	inactive	inactive	inactive	inactive	inactive	inactive	inactive
CNC(C)Cc1ccc2c(c1)OCO2 (centres undefined)	inactive	inactive	inactive	inactive	inactive	inactive		inactive	inactive	inactive
CCOC(=O)c1ncn2c1CN(C)C(=O)c1c(I)cccc1-2	inactive	inactive	inactive	inactive	inactive	inactive	inactive	inactive	inactive	inactive
O=C1CN2CCOC2(c2ccccc2Cl)c2cc(Cl)ccc2N1 (centres undefined)	inactive	inactive	inactive	inactive	inactive		inactive	inactive	inactive	inactive
O=C(NC(=O)c1c(F)cccc1F)Nc1cc(Cl)c(OC(F)(F)C(F)C(F)(F)F)cc1Cl (centres undefined)	inactive	inactive			inactive		inactive	inactive	inactive	inactive
C[C@@H]1C[C@@H]([C@H](O)CC2CC(=O)NC(=O)C2)C(=O)[C@@H](C)C1	4.86 µM (active) and 8.57 µM (active)	296 nM (active)		777 nM (active) and 611 nM (active)		276 nM (active) and 137 nM (active)	473 nM (active) and 235 nM (active)		inactive	inactive

Reference: PubChem BioAssay (NCATS)
